“And” between values parts separate entries of the source, which are not always exact repeats. Equal entries are not always repeated. About 2,000 (36%) of roughly 5,500 compounds were called active. Inconclusive results (about 18%) are left out. Rule as the data show it: active = normalized growth mostly below about 0.91 (no sharp cut-off); inconclusive = no clear call, values can overlap the other calls; inactive = mostly above about 0.92. The list shows a part of the results.
Assay: chemical genetic growth profiling, strain panel (AID 1159580);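 also: tested at 20 µM; growth read once vehicle control cultures reached saturation at 30 °C; 1 = growth at the plate median or of vehicle wells; lower values mean less growth of the strain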
Settings: S. cerevisiae deletion strains, growth OD

Measured: normalized growth

Nc1ccc(S(=O)(=O)Nc2ccccn2)cc1
inactive: locus YAL013W, strain DEP1, hits give low values 1.02 | locus YAL021C, strain ccr4, hits give low values 1 | locus YAL026C, strain drs2, hits give low values 1.01 | locus YAL030W, strain snc1, hits give low values 1.01 | locus YBL061C, strain skt5, hits give low values 1.01 | locus YBR009C, strain hhf1, hits give low values 0.983 | locus YBR021W, strain FUR4, hits give low values 1.04 | locus YBR023C, strain chs3, hits give low values 1.01 | locus YBR171W, strain sec66, hits give low values 1.01 | locus YBR229C, strain ROT2, hits give low values 1.01 | locus YBR231C, strain swc5, hits give low values 1.03 | locus YBR279W, strain paf1, hits give low values 1.01 | locus YCL011C, strain gbp2, hits give low values 0.99 | locus YCL016C, strain dcc1, hits give low values 1 | locus YCL029C, strain bik1, hits give low values 1 | locus YCL069W, strain vba3, hits give low values 1 | locus YCR088W, strain abp1, hits give low values 1 | locus YDL005C, strain med2, hits give low values 1.02 | locus YDL035C, strain GPR1, hits give low values 1.01 | locus YDL040C, strain nat1, hits give low values 1.01 | locus YDL074C, strain BRE1, hits give low values 1.02 | locus YDL101C, strain DUN1, hits give low values 1 | locus YDL134C, strain PPH21, hits give low values 1.01 | locus YDL185W, strain tfp1, hits give low values 0.982 | locus YDL192W, strain arf1, hits give low values 0.996 | locus YDR001C, strain nth1, hits give low values 1.01 | locus YDR069C, strain doa4, hits give low values 1.02 | locus YDR101C, strain arx1, hits give low values 0.987 | locus YDR137W, strain rgp1, hits give low values 1.01 | locus YDR159W, strain sac3, hits give low values 0.986 | locus YDR162C, strain NBP2, hits give low values 1 | locus YDR195W, strain ref2 1.04 | locus YDR297W, strain sur2, hits give low values 1.01 | locus YDR318W, strain mcm21, hits give low values 0.988 | locus YDR334W, strain swr1, hits give low values 1.01 | locus YDR335W, strain msn5, hits give low values 1.01 | locus YDR388W, hits give low values 0.988 | locus YDR392W, strain spt3, hits give low values 0.951 | locus YDR502C, strain sam2, hits give low values 0.996 | locus YEL003W, strain gim4, hits give low values 1.02 | locus YEL037C, strain rad23, hits give low values 1.01 | locus YEL061C, strain CIN8 (second series), hits give low values 1.01 | locus YEL061C, strain CIN8, hits give low values 1.01 | locus YER015W, strain faa2, hits give low values 1.02 | locus YER016W, strain bim1, hits give low values 0.996 | locus YER110C, hits give low values 0.993 | locus YER111C, strain swi4, hits give low values 1.01 | locus YER155C, strain BEM2 (second series), hits give low values 1.01 | locus YER155C, strain BEM2, hits give low values 1.01 | locus YER167W, strain BCK2, hits give low values 1 | locus YFR010W, strain ubp6, hits give low values 1.02 | locus YGL078C, strain dbp3, hits give low values 1 | locus YGL086W, strain mad1, hits give low values 1 | locus YGL167C, strain pmr1, hits give low values 1.02 | locus YGL173C, strain kem1, hits give low values 1.02 | locus YGL227W, strain vid30, hits give low values 1.02 | locus YGL240W, strain doc1, hits give low values 1.02 | locus YGL248W, strain PDE1, hits give low values 1.02 | locus YGL253W, strain hxk2, hits give low values 0.999 | locus YGR135W, strain pre9, hits give low values 1.01 | locus YGR229C, strain SMI1, hits give low values 1.02 | locus YGR252W, strain gcn5, hits give low values 1.03 | locus YHR013C, strain ard1, hits give low values 1.01 | locus YHR027C, strain rpn1, hits give low values 1.01 | locus YHR030C, strain SLT2, hits give low values 1.01 and 0.97 | locus YHR079C, strain IRE1 (second series), hits give low values 0.992 | locus YHR079C, strain IRE1, hits give low values 0.985 | locus YHR094C, strain hxt1, hits give low values 0.99 | locus YHR129C, strain ARP1, hits give low values 1.02 | locus YHR142W, strain chs7, hits give low values 0.98 | locus YHR200W, strain rpn10, hits give low values 0.986 | locus YIL066C, strain RNR3, hits give low values 1.01 | locus YIL073C, strain SPO22, hits give low values 0.989 | locus YIL125W, strain kgd1, hits give low values 0.983 | locus YIR030C, strain dcg1, hits give low values 0.996 | locus YJL092W, strain hpr5, hits give low values 1.02 | locus YJL095W, strain BCK1 (second series), hits give low values 1.01 | locus YJL095W, strain BCK1, hits give low values 1.02 and 0.979 | locus YJL115W, strain asf1, hits give low values 1.01 | locus YJL129C, strain trk1, hits give low values 1.02 | locus YJL134W, strain LCB3, hits give low values 1 | locus YJL154C, strain vps35, hits give low values 1.02 | locus YJL164C, strain tpk1, hits give low values 0.972 | locus YJL166W, strain qcr8, hits give low values 1.02 | locus YJL168C, strain set2, hits give low values 0.99 | locus YJL187C, strain SWE1 (second series), hits give low values 1.01 | locus YJR043C, strain POL32, hits give low values 1 | locus YJR066W, strain TOR1, hits give low values 0.928

From PubChem BioAssay AID1159580 (chemical genetic matrix, 2015)
